Assay results as given in PubChem BioAssay (NCATS).
Inconclusive results are not listed. Activity calls are given as the source filed them. Calls follow the shape of the dose curve; as a rule, active = well fitted inhibition curve with a large enough effect; inconclusive = small, poorly fitted or top-dose-only effect; inactive = flat fitted curve, though single readings scatter.

What was measured:
Assay in all cases: qHTS profiling for inhibitors of Plasmodium falciparum proliferation (AID 504749); also: nearly all actives have a fitted effect of over 60% in size
Conditions in all cases: P. falciparum in erythrocytes, SYBR Green DNA, 72 h; series mostly up to 28.7 µM
[1] = test system: CP194
In short: (§1)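 P. falciparum-infected erythrocytes (0.3% parasitemia, 2.5% hematocrit) incubated with compound 72 h at 37 C, 5% CO2. Parasite DNA detected by SYBR Green after lysis, overnight at room temperature; normalised to 0.29 uM artemisinin and DMSO.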

[2] = test system: CP201
In short: as §1

[3] = test system: CP203
In short: as §1

[4] = test system: CP211
In short: as §1

[5] = test system: CP215
In short: as §1

[6] = test system: CP217
In short: as §1

[7] = test system: CP237
In short: as §1

[8] = test system: CP238
In short: as §1

[9] = test system: CP247
In short: as §1

[10] = test system: CP250
In short: as §1

[11] = test system: CP252
In short: as §1

[12] = test system: CP256
In short: as §1

[13] = test system: CP260
In short: as §1

[14] = test system: CP262
In short: as §1

[15] = test system: CP265
In short: as §1

[16] = test system: CP266
In short: as §1

[17] = test system: CP268
In short: as §1

[18] = test system: CP269
In short: as §1

[19] = test system: CP286
In short: as §1

[20] = test system: CP291
In short: as §1

Measured: Potency

CC(C)O
inactive: all assays above

CC1CCC(NC(=O)N(CCCl)N=O)CC1 (centres undefined)
inactive: all assays above

Cc1ccc(C(C)(C)c2ccc(C)cc2)cc1
inactive: all assays above

Oc1cc(O)cc(O)c1
inactive: all assays above

COC(=O)C(CN)c1c[nH]c2ccc(OC)cc12 (centres undefined)
inactive: all assays above

CC1=CCC2CC1C2(C)C (centres undefined)
inactive: all assays above

O=C(O)COc1ccccc1/C=N/NC(=O)c1ccncc1
inactive: all assays above

C=CC(=O)O
inactive: all assays above

CCN(CC)C(=O)c1cccnc1
inactive: all assays above

CCCC(=O)O
inactive: all assays above

O=C(O)Cc1nn(Cc2ccc(Br)cc2F)c(=O)c2ccccc12
inactive: all assays above

Cc1cc(C)c(NC(=O)C[C@H](CC(=O)O)c2cccc3ccccc23)c(C(=O)N2CCC3(CCCC3)CC2)c1
inactive: all assays above

CO/N=C(/C(=O)N[C@@H]1C(=O)N2C(C(=O)O)=C(COC(N)=O)CS[C@H]12)c1ccco1
inactive: all assays above

O=C(O)C1=C(CSc2nnnn2CS(=O)(=O)O)CS[C@@H]2[C@H](NC(=O)[C@H](O)c3ccccc3)C(=O)N12
inactive: all assays above

OC1OC[C@@H](O)[C@H](O)[C@@H]1O (some centres undefined)
inactive: all assays above

COC(=O)c1ccccc1O
inactive: all assays above

O=C1c2ccccc2C(=O)c2c1ccc(O)c2O
inactive: all assays above

CCCCCCCCCCCC(=O)OCC(O)CO (centres undefined)
inactive: all assays above

OB(O)O
inactive: all assays above

CCOc1ccc(S(=O)(=O)O)c2cccnc12
inactive: all assays above

CCOC(=O)c1cc(-c2ccccc2)nc2ccc(C)cc12
inactive: all assays above

CN1C(=O)OC(C)(C)C1=O
inactive: all assays above

CC(C)(COP(=O)(O)OP(=O)(O)OC[C@H]1O[C@@H](n2cnc3c(N)ncnc32)[C@H](O)[C@@H]1OP(=O)(O)O)C(O)C(=O)NCCC(=O)NCCS (some centres undefined)
inactive: all assays above

CC(C)CCC[C@@H](C)[C@H]1CC[C@H]2[C@@H]3CC=C4C[C@@H](O)CC[C@]4(C)[C@H]3CC[C@]12C
inactive: all assays above

COc1cc(S(C)=O)ccc1-c1nc2ncccc2[nH]1 (centres undefined)
inactive: all assays above

CC1=CC(=O)NS(=O)(=O)O1
inactive: all assays above

C=Cc1ccc(S(=O)(=O)O)cc1
inactive: all assays above

C=CC(C)(O)CC/C=C(\C)CCC=C(C)C (centres undefined)
inactive: all assays above

CN1CCC(OC(=O)C(Oc2ccc(Cl)cc2)Oc2ccc(Cl)cc2)CC1
inactive: all assays above

NC(=O)Oc1ccc(Cc2ccccc2)cc1
not listed: [20]
inactive: all other assays above

NCC(O)CC(=O)O (centres undefined)
inactive: all assays above

CCSc1ccc2c(c1)N(CCCN1CCN(C)CC1)c1ccccc1S2
inactive: all assays above

NCC[C@H](O)C(=O)N[C@@H]1C[C@H](N)[C@@H](O[C@H]2O[C@H](CN)[C@@H](O)[C@H](O)[C@H]2O)[C@H](O)[C@H]1O[C@H]1O[C@H](CO)[C@@H](O)[C@H](N)[C@H]1O
inactive: all assays above

Cc1ncc(C[n+]2csc(CCOP(=O)(O)OP(=O)(O)O)c2C)c(N)n1
inactive: all assays above

CC(C)=CCC/C(C)=C/CC/C(C)=C/CC/C=C(\C)CC/C=C(\C)CCC=C(C)C
inactive: all assays above

O=C1c2ccccc2CN2C(=O)c3ccccc3CN12
inactive: all assays above

O=C1CCC(=O)N1CO
inactive: all assays above

FCOC(C(F)(F)F)C(F)(F)F
inactive: all assays above

C=CCN1CCCC1CNC(=O)c1cc(S(N)(=O)=O)cc(OC)c1OC (centres undefined)
inactive: all assays above

CC(=O)[C@H]1CC[C@H]2[C@@H]3C=CC4=CC(=O)CC[C@@]4(C)[C@H]3CC[C@]12C
inactive: all assays above

[O]=[Bi][O]C(=O)[O][Bi]=[O]
inactive: all assays above

NCC[C@H](O)C(=O)N[C@@H]1C[C@H](N)[C@@H](O[C@H]2O[C@H](CN)CC[C@H]2N)[C@H](O)[C@H]1O[C@H]1O[C@H](CO)[C@@H](O)[C@H](N)[C@H]1O
inactive: all assays above

CCC(C)[C@@H](N)C(=O)O (some centres undefined)
inactive: all assays above

O=C(O)CCC/C=C\C[C@@H]1[C@@H](/C=C/[C@@H](O)COc2cccc(Cl)c2)[C@H](O)C[C@@H]1O
inactive: all assays above

CC(=O)N[C@@H]1C(O[C@H]2O[C@H](C(=O)O)C(O)[C@H](O)[C@H]2O)[C@H](O)[C@@H](CO)O[C@H]1O[C@@H]1C(C(=O)O)O[C@@H](O[C@H]2[C@H](O)[C@@H](CO)OC(O)[C@@H]2NC(C)=O)[C@H](O)[C@H]1O (some centres undefined)
inactive: all assays above

CC(C)Cc1ccc([C@@H](C)C(=O)NS(C)(=O)=O)cc1
inactive: all assays above

CO
inactive: all assays above

FC(F)(F)C(F)(F)C(F)(F)C(F)(F)C(F)(F)C(F)(F)F
inactive: all assays above

FC(F)(F)C(F)(F)C(F)(F)C(F)(F)C(F)(F)F
inactive: all assays above

c1ccc2ccccc2c1
inactive: all assays above

OC/C=C/c1ccccc1
inactive: all assays above

CCCCCCCCCCCCCCCCCCCCCC(=O)Nc1ccn([C@@H]2O[C@H](CO)[C@@H](O)[C@@H]2O)c(=O)n1
inactive: all assays above

CCC(Cc1c(I)cc(I)c(O)c1I)C(=O)O (centres undefined)
inactive: all assays above

Nc1nccs1
inactive: all assays above

CC/C(=C(/CC)c1ccc(OP(=O)(O)O)cc1)c1ccc(OP(=O)(O)O)cc1
inactive: all assays above
